From PubChem BioAssay
DT40 TDP1 CPT – DT40-hTDP1 cell growth loss with CPT; hit rate 12% among 420,000; AID 686979; Potency, µM (titrated, usually from 46.2 µM), for the others: at the highest dose activity change, negative = growth inhibition, most hits filed as inhibitors; chicken DT40 Tdp1-/-;hTDP1 cells + 20 nM CPT, ATP luminescence, 48 h; note: potency is the fitted concentration of half-maximal effect; nearly all actives have a fitted effect of over 55% in size
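Chicken DT40 Tdp1-/- cells complemented with human TDP1, 400 cells/well, exposed to compounds plus 20 nM camptothecin for at least 48 h at 37 C; viability read as ATP content by CellTiter-Glo luminescence.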
HT1080 IDH1KD tx – kills HT-1080 cells with IDH1 knockdown; HT-1080 IDH1 knockdown viability, ATP luminescence, 48 h; Potency, µM (highest dose often 46.1 µM), without a hit: top-dose activity, negative = toxicity, hits mostly cytotoxic; hit rate 2% among 360,000;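 note: potency is the fitted concentration of half-maximal effect; 0% = DMSO wells and -100% = cell-free medium wells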
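Luminescent ATP read-out (CellTiter-Glo, 10 min at room temperature) after 48 h compound exposure at 37 °C gave viability of IDH1-knockdown HT-1080 cells. Activity was normalised to DMSO and cell-free wells, then fitted as concentration-response curves.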
DT40 TDP1 no CPT – qHTS for Inhibitors of human tyrosyl-DNA phosphodiesterase 1 (TDP1): qHTS in cells in absence of CPT; Potency, µM (top dose mostly 46.2 µM), for the others: at the highest dose activity change, negative = growth inhibition, most hits filed as inhibitors; DT40 Tdp1-/- hTDP1 cells, no CPT, ATP luminescence, 48 h; hit rate 15% among 420,000; note: potency is the fitted concentration of half-maximal effect; nearly all actives have a fitted effect of over 55% in size
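Cells were dispensed at 400 per well, compounds added by pin tool, plates incubated ≥48 hr at 37 °C, then CellTiter-Glo added for 30 min at room temperature before luminescence reading. Line: DT40 Tdp1-/- complemented with hTDP1; camptothecin omitted.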
12-LOX inh – blocks human arachidonate 12S-lipoxygenase; Potency, µM (titrated, usually from 108 µM), for the others: at the highest dose activity change, negative = inhibition, usual class: inhibitors; P18054; hit rate 1.1% among 580,000; purified 12hLO, xylenol orange hydroperoxide absorbance; note: potency is the fitted concentration of half-maximal effect
Target sequence (P18054 whole entry, looked up): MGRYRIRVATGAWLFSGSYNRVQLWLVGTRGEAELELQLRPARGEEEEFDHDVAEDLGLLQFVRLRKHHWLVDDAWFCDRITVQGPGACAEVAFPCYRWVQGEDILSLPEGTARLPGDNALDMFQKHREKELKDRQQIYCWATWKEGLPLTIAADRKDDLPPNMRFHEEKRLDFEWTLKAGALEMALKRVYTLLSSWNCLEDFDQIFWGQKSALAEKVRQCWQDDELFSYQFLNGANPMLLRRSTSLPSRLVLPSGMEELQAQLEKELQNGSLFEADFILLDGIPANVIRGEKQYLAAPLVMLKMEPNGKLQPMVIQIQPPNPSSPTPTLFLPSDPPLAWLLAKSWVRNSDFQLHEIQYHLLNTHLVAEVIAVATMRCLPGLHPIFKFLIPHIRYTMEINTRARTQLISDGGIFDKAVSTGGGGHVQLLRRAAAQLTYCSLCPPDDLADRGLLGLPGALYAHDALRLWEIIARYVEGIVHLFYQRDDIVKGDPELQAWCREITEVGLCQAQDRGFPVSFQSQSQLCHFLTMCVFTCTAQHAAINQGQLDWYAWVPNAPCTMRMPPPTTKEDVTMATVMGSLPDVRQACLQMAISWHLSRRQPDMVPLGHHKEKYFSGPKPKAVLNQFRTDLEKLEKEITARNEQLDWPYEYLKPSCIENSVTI
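Purified human 12hLO at 150 nM in 25 mM Hepes, 0.01% Triton X-100, pH 7.0, preincubated 15 min at room temperature with compound. Reaction started with 40 uM arachidonic acid, 30 min at room temperature. Hydroperoxide measured by Fe-xylenol orange, 573/405 nm absorbance ratio.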
IL1B secr inh – blocks inflammasome-driven IL-1 beta release. AID 743279. activity change, % at 57.5 µM. THP-1 LPS/ATP IL-1B secretion, AlphaLISA, 16 h; stronger effect = lower value. hit rate 4.7% among 360,000; in the data active = activity change below about -50%; inconclusive = mostly about -30% to -49%
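Secreted IL-1B measured by AlphaLISA bead assay after 16 h compound exposure of THP-1 cells; compounds (final up to 57.5 uM) added 1 h before LPS (250 ng/mL) and ATP (1.25 mM) stimulation; lower signal means less secretion.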
HT1080-NT tox – kills 2HG-producing HT-1080-NT fibrosarcoma cells; HT-1080-NT fibrosarcoma viability, CellTiter-Glo ATP luminescence, 48 h; Potency, µM (doses to about 46.1 µM), for the others: at the top dose activity, negative = less viability, actives largely listed as cytotoxic; hit rate 1.6% among 360,000;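 note: NT is the 2HG producing partner of a matched IDH1 knockdown line; potency is the fitted concentration of half-maximal effect; 0% = DMSO-treated cells and -100% = media-only wells without cells; nearly all actives have a fitted effect of over 55% in size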
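Read-out is CellTiter-Glo luminescence after 10 minutes at room temperature, following 48 hours' compound treatment of HT-1080-NT cells (750 cells/well, RPMI, 5% FBS, 37 degrees C).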
An asterisk follows results filed as active; ? = inconclusive; / = no result given; [ ] = dose if it differs, or a comment. This is one part of a sample in which hits are shown more often than they occur. Unless noted, calls come from the whole dose curve; as a rule, active = well fitted curve in the direction sought with a large enough effect; inconclusive = small, poorly fitted or top-dose-only effect, or another doubt; inactive = no such curve, though single readings can be large; an effect the other way counts as inactive or inconclusive. Unless noted, % is set by controls: 0 for no effect and ±100 for the full control effect.

SMILES | DT40 TDP1 CPT | HT1080 IDH1KD tx | DT40 TDP1 no CPT | 12-LOX inh | IL1B secr inh | HT1080-NT tox
Cc1noc(C)c1COc1ccccc1C(=O)N(C)Cc1ccc(F)cc1 | ? | 2% | ? | 15% | 37 | 5%
Cc1ccc(NC(=O)C(C)OC(=O)c2csc(NCc3ccccc3)n2)cc1 (stereo not drawn) | / | / | / | 1% | / | /
COc1ccc(C(=O)NC2CCN(c3cc(-c4ccc(Cl)cc4)[nH]n3)C2)cc1F (stereo not drawn) | / | / | / | 17% | / | /
COC(=O)C1CCN(C(=O)Cc2c(OC)ccc3cc(Br)ccc23)CC1 | 18µM* | 3% | ? | -10% | 33 | 0%
Cc1ccc(C2C(C#N)=C(N)N(N3CCOCC3)C3=C2C(=O)CC(C)(C)C3)cc1 (stereo not drawn) | / | / | / | -27% | / | /
CC(=O)c1ccc(Nc2cc(C)nc3nc(Cc4ccccc4)nn23)cc1 | ? | / | -17% | -11% | / | /
CCN1CC(C(=O)NCc2cccc(OCc3ccccc3)c2)CC1=O (stereo not drawn) | / | / | / | 14% | / | /
CCCCN(CCCC)S(=O)(=O)c1ccc(NC(=O)c2cccs2)cc1 | 26µM* | ? | 21µM* | 13% | -85* | ?
O=C(NCCN1CCOCC1)c1cnn(-c2ncc3c(n2)-c2ccccc2CC3)c1C1CC1 | 10%[9.04 µM] | / | 23µM* | 6% | / | /
Cc1ccccc1C(=O)Nc1nc(-c2ccc(Br)cc2)ns1 | 16µM* | / | 21µM* | -22% | / | /
CCCCCCn1c(=O)n2n(c1=O)[C@@H]1CN(S(=O)(=O)c3ccc(C)cc3)C[C@]1(O)[C@@H](OC(=O)Nc1cccs1)C2 | 23µM* | ? | 26µM* | 0% | -52* | ?
COc1cc(C=O)cc(Cl)c1OCc1ccc(C(=O)O)cc1 | / | / | / | -11% | / | /
COc1ccc([C@H]2CC(=O)C=C(c3ccccc3)C2)cc1 | -5% | 3% | ? | / | -8 | -11%
O=C1CN(C(=O)c2ccc(S(=O)(=O)N3CCCC3)cc2)C(c2ccccc2)c2cc(Cl)ccc2N1 (stereo not drawn) | ? | / | 21µM* | -3% | / | /
CCn1cc(CN2CC(Oc3ccc(-c4noc(-c5ccncc5)n4)cc3)C2)cn1 | / | / | / | 13% | / | /
O=C(CN1CCN(Cc2ccc3c(c2)OCO3)CC1)Nc1cc(S(=O)(=O)N2CCCC2)ccc1Cl | ? | 10% | 16µM* | 0% | -3 | 3%
CN(CCNC(=O)c1nn(C)c2c1COc1ccccc1-2)C1CCCCC1 | / | / | / | 18% | / | /
O=S(=O)(Cc1ccccc1F)N1CCCC(Cc2noc(-c3cnccn3)n2)C1 (stereo not drawn) | / | / | / | 47% | / | /
COc1ccc(-c2ccc(CN3C(C)C(=O)N(Cc4cn(CCC5OCCO5)nn4)CCS3(=O)=O)cc2)cc1 (stereo not drawn) | 9.2µM* | 5% | 23µM* | 16µM* | -7 | -11%
N#Cc1ccccc1OCC(=O)Nc1ccc(-c2nc3ccccc3o2)cc1 | / | / | / | 3% | / | /
COCCN(Cc1nc2ccccc2c(=O)[nH]1)C(=O)c1oc2ccc(F)cc2c1C | / | / | / | 7% | / | /
CCOc1cc(=O)n2c(c1C(=O)NCc1ccccc1Cl)CCCC2 | / | / | / | 23% | / | /
COc1ccc(C2CC(c3ccccc3)=NN2C(=O)COC(=O)c2cnc(Cl)c(Cl)c2)cc1 (stereo not drawn) | 21µM* | 12% | ? | -15% | 0 | 20%
CCN(CC)CCOc1ccc(NC(=O)c2nn(C)c(=O)c3ccccc23)cc1 | / | / | / | 53% | / | /
COc1ccccc1N=C1NC(=O)/C(=C/c2ccc(N(C)C)cc2)S1 | 2.1µM* | 3.3µM* | 1.8µM* | 29% | 4 | 7.3µM*
SMILES | DT40 TDP1 CPT | HT1080 IDH1KD tx | DT40 TDP1 no CPT | 12-LOX inh | IL1B secr inh | HT1080-NT tox
O=C(CN1CCCC1c1nc2ccccc2s1)NC(=O)Nc1ccc2c(c1)OCO2 (stereo not drawn) | / | / | / | -15% | / | /
CC1Cc2ccccc2N1CC(=O)NC(=O)NC1CCCCC1 (stereo not drawn) | 18µM* | -3% | -17% | ? | 35 | 6%
CCNC(=S)NNC(=O)c1ccccc1OC(F)F | -5% | -5% | -4% | 5% | 17 | 4%
COc1ccc2c(C)cc(N3CCN(Cc4ccccc4)CC3)nc2c1 | -9% | 0% | 12% | -27% | -26 | -4%
Cc1cccc(NC(=O)Nc2ccc3c(c2)N(C)C(=O)CS3)n1 | ? | -3% | ? | 2% | -56* | 0%
COc1ccc(NC(=S)N(CCCN2CCC(C)CC2)Cc2cccs2)cc1Cl | 26µM* | ? | 18µM* | 11% | ? | ?
CN1C[C@H](NC2CCC2)CCC[C@@H](C(=O)NC2CC2)CC1=O | / | / | / | 12%[176 µM] | / | /
CC1CCCN(S(=O)(=O)c2ccc(-c3nc(C#N)c(NCCCN(C)C)o3)cc2)C1 (stereo not drawn) | / | / | / | -8% | / | /
CC(=O)c1cccc(Nc2nc(-c3ccccc3Cl)nc3ccccc23)c1 | 15µM* | / | 10µM* | 26% | / | /
CCCn1c2ccc(F)cc2c2nnc(NN)nc21 | ? | -23% | ? | 32% | 7 | -6%
O=C(Nc1cccc(C(=O)OCc2cc(=O)n3nc(C4CC4)sc3n2)c1)c1cccc(Cl)c1 | 12µM* | / | 16µM* | -21% | / | /
CC1(C)CC(C(CCN(Cc2ccccc2)C(=O)c2ccco2)c2ccc(F)cc2)CCO1 (stereo not drawn) | ? | ? | ? | ? | -52* | ?
N#CCSc1nc2sc3c(c2c(=O)n1C1CCCCC1)CCCC3 | ? | -7% | 23µM* | ? | ? | -7%
